A short description of assay [1]: blockers of IL-6 STAT3 signaling – U3A cells, luciferase, luminescence, confirmation (AID 1265;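 active means inhibition above the hit cutoff computed for the primary STAT3 screen, cut at about 44% in these data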;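 further: 0% = IL-6 plus DMSO and 100% = IL-6 plus nifuroxazide control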). The conditions noted are these: IL-6 STAT3 luciferase reporter, at 5.7 µM, hits give high values, cell line lacks STAT1. (A reporter such as luciferase makes a cellular process visible.)
The nature of assay [2]: inhibition of TNF-alpha-driven NF-kB transcription – cell-based, HEK293T, luciferase, TNF-alpha stimulus, counter-screen for STAT3 inhibitor project, confirmation (AID 1308).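 Further: 0% = TNF-alpha with DMSO and 100% = TNF-alpha with MG high control.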 The conditions noted are these: HEK293T NF-kB luciferase reporter, TNF-alpha induced; at 5.7 µM; hits give high values.
A short description of assay [3]: inhibition of STAT1-driven transcription – cell-based, NIH 3T3, luciferase luminescence, IFN-gamma, counter-screen for STAT3 inhibitor project, confirmation (AID 1317;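 active means inhibition above the mean plus 3 SD of solvent-only control wells, limit set per screening run, cut at about 16% in these data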;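 further: 0% = DMSO with IFN-gamma and 100% = nifuroxazide control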). The conditions noted are these: NIH 3T3 STAT1-luciferase reporter, IFN-gamma induced, at 5.7 µM, hits give high values.
Assay [4] in a line: potentiators of IFN-gamma STAT1 reporter activity – cell-based, HTS, luciferase reporter, confirmation (AID 1262;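 active means activation above a set limit carried over from the earlier primary STAT1 screen, cut at about 140% in these data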;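 further: simple ratio to median IFN-gamma plus DMSO wells so 0% means no light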). The settings on record: NIH 3T3 STAT1-luciferase reporter, IFN-gamma potentiation, luminescence; at 5.7 µM; hits give high values; 100% = IFN-gamma EC80 alone, no compound.
A short description of assay [5]: enhancement of NF-kB transcriptional signalling – cell-based, HEK293T, luciferase luminescence, TNF-alpha, counter-screen for STAT1 activator project (AID 1306;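 active means activation above the mean of solvent-only control wells plus 3 SD, set per campaign, cut at about 130% in these data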;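 further: TNF-alpha given at a submaximal dose yielding about 80% of full reporter signal; values are well signal over median control so 100% means no change and 0% no light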). The settings on record: HEK293T NF-kB luciferase reporter, TNF-alpha stimulated, at 5.7 µM, hits give high values, 100% = TNF-alpha with vehicle only. A general note: The purpose of a counterscreen is to sort out artefacts and off-target activity.

The target of assay [6] is Signal transducer and activator of transcription 3 (Homo sapiens) (UniProt P40763). In words: enhancers of IL-6 STAT3 transcription – U3A cells, luciferase, luminescence, counter-screen for STAT1 activator project, confirmation (AID 1316;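 active means activation above the solvent-only control well mean plus 3 SD, set per plate batch, cut at about 110% in these data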;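 further: 0% = no luminescence and 100% = median IL-6 plus DMSO wells; higher means more STAT3 reporter activation so hits are non-selective activators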). The conditions noted are these: U3A cells STAT3-luciferase reporter, IL-6, luminescence; at 5.7 µM; hits give high values; 100 = IL-6 alone, no compound effect; cells lack STAT1.

Assay [7] deals with DAF-12 nuclear receptor (Heterodera glycines), GAL4-LBD fusion. In words: hgDAF-12 GAL4 fusion reporter activation, retest – cell-based, luminescence, HEK293, GAL4-LBD fusion, confirmation (AID 743050;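 active means mean activation over triplicate wells above the hit cutoff derived from the earlier primary screen, cut at about 11% in these data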;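 further: 0% = DMSO low control and 100% = 2 mM sodium butyrate high control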). The settings on record: HEK293 GAL4-hgDAF12 luciferase reporter, agonist mode; at 6.8 µM; hits give high values; percent of butyrate response.
Assay [8] deals with Oxysterols receptor LXR-beta (Homo sapiens) (UniProt P55055). In words: nonspecific reporter activation via LXR – cell-based, luminescence, HEK293, H. glycines campaign, counter-screen for hgDAF-12 agonist project, confirmation (AID 743051;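 active means mean activation of the triplicate above a set limit carried over from the primary screen, none filed active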). The conditions noted are these: HEK293 Gal4-LXR luciferase reporter, 24 h; at 6.8 µM; hits give high values.
Oxysterols receptor LXR-beta (Homo sapiens), sequence (P55055 whole entry, looked up, the tested form may be a part): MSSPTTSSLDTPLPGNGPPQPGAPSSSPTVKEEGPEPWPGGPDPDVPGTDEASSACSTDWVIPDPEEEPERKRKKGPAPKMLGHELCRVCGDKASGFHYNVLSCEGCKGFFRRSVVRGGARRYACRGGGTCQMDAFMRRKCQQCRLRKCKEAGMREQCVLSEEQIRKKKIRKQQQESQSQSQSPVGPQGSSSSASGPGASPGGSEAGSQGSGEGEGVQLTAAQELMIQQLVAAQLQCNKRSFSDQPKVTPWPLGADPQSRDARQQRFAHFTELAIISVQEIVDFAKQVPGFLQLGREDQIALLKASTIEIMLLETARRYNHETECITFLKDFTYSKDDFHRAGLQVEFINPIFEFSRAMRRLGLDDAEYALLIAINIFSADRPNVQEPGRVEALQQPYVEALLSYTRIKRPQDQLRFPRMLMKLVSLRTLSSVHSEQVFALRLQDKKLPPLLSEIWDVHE
The target of assay [9] is Serine protease HTRA1 (Homo sapiens) (UniProt Q92743). In words: confirming inhibition of human HTRA1 – biochemical, fluorescence polarization, confirmation (AID 540248;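 active means mean inhibition over three repeats above a set limit taken from the earlier primary screen, cut at about 37% in these data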;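 further: 0% = HTRA1 with DMSO and 100% = wells lacking HTRA1; inhibitors block probe binding so polarization drops and inhibition rises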). The conditions noted are these: recombinant HTRA1, FP-rhodamine activity-based probe, at 5.96 µM, hits give high values. In general terms: In fluorescence polarisation assays a small probe gives low polarisation when free and higher when bound to something large.

Assay [10] in a line: suppression of KLF5 promoter-driven luciferase – DLD-1 cells, luminescence, confirmation (AID 1834;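 active means inhibition above a set limit taken from the earlier primary screen, cut at about 63% in these data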;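 further: 0% = DMSO wells and 100% = LY294002 at 200 µM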). The settings on record: DLD-1 KLF5 promoter firefly luciferase reporter, at 4 µM, hits give high values.
Assay [11] can be described thus: IEC-6 intestinal cell killing – luminescence, triplicate, cytotoxicity control for KLF5 inhibitor project (AID 1905; in the data active means inhibition above about 23%;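 further: cells exposed to compounds for 48 hours before viability read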). The settings on record: IEC-6 rat intestinal cells, viability luminescence; at 4 µM; hits give high values.
For assay [12], the target named is Nuclear receptor coactivator 3 (Homo sapiens) (UniProt Q9Y6Q9). In words: NCOA3 GAL4-fusion reporter inhibition – cell-based, luminescence, quadruplicate, confirmation (AID 588792;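 active means mean inhibition over 43.08%, the solvent-only control mean plus 3 SD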;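 further: 0% = DMSO treated cells and 100% = gossypol at 36 µM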). The settings on record: HEK293 GAL4-SRC3 luciferase reporter, at 3.6 µM, hits give high values.
Nuclear receptor coactivator 3 (Homo sapiens), sequence (Q9Y6Q9 whole entry, looked up, the tested form may be a part): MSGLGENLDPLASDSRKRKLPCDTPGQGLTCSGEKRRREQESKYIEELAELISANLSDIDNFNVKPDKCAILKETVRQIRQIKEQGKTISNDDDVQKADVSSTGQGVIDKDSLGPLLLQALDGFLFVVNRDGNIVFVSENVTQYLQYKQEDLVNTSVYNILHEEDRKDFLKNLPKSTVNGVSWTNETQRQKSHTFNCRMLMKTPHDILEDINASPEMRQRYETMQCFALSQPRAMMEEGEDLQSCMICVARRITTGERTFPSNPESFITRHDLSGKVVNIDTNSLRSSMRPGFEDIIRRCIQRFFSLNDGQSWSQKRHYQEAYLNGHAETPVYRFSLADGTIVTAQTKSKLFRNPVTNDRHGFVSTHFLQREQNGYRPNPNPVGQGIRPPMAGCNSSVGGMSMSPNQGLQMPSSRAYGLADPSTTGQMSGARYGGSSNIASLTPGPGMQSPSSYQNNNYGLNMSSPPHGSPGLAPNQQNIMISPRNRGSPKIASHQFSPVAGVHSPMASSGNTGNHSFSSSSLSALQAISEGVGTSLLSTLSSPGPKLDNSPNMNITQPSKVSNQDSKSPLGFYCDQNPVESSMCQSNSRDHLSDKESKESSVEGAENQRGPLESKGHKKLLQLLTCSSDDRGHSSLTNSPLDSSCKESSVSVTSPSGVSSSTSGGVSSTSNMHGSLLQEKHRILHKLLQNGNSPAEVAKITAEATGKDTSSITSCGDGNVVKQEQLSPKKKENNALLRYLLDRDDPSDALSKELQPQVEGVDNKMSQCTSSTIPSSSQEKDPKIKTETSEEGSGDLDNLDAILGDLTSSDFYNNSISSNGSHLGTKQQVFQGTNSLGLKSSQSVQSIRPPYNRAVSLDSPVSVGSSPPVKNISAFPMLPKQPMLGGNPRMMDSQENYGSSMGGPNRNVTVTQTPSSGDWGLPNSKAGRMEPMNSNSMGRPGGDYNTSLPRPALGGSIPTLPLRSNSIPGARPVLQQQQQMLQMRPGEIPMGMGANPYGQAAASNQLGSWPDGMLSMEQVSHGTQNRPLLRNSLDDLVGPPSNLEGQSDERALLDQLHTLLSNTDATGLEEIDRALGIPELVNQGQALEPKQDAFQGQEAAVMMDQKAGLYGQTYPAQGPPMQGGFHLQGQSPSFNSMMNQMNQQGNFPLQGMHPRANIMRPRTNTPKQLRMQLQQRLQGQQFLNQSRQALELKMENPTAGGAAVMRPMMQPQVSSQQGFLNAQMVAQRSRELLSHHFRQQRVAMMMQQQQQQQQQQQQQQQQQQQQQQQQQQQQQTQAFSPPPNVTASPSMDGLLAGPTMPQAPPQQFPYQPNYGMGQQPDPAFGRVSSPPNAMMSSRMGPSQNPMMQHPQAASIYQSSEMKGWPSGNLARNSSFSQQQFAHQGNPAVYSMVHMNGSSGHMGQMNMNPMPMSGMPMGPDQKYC
Assay [13] has as its system transactivating tegument protein VP16 (Human herpesvirus 1), Gal4-VP16 luciferase reporter. In words: repression of VP16-driven luciferase reporter – cell-based, luminescence, high throughput, counter-screen for SRC3 inhibitor project (AID 588794; in the data active means inhibition above about 30%). The conditions noted are these: mammalian cells, at 3.6 µM, hits give high values.
The target in assay [14] is Photoreceptor-specific nuclear receptor (Homo sapiens) (UniProt Q9Y5X4). In words: retest of NR2E3-NCOR disrupting agonists – cell-based, luminescence, CHO-S two-hybrid, confirmation (AID 624378;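 active means average inhibition above a cutoff equal to the mean inhibition of all tested compounds plus one SD, cut at about 70% in these data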;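 further: 0% = DMSO in NR2E3 cells and 100% = DMSO in cells lacking NR2E3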). The settings on record: CHO-S mammalian two-hybrid NR2E3-NCOR, luciferase luminescence; at 3.98 µM; hits give high values.
Photoreceptor-specific nuclear receptor (Homo sapiens), sequence (Q9Y5X4 whole entry, looked up): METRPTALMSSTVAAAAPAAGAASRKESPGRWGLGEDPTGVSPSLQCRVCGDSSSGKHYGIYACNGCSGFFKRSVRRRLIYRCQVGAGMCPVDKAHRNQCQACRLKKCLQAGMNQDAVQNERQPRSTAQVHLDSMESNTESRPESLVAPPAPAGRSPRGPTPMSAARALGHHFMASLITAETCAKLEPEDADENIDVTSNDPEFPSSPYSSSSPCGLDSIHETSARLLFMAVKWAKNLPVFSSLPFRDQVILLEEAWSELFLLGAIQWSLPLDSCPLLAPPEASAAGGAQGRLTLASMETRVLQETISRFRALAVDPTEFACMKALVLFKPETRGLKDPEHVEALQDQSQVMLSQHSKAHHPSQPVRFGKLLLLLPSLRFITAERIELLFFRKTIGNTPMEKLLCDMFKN
Assay [15] is described as follows: nonselective effects on VP16 transactivation – cell-based, luminescence, CHO-S, high throughput, counter-screen for NR2E3 agonist project, confirmation (AID 624379;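 active means mean inhibition above a cutoff equal to the average over all tested compounds plus one standard deviation, cut at about 70% in these data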;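 further: 0% = DMSO with VP16-transfected cells and 100% = DMSO with cells lacking VP16; higher means less reporter light so more repression of VP16 activity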). The settings on record: CHO-S GAL4-VP16 luciferase reporter, at 3.98 µM, hits give high values.
Assay [16] in a line: StAR promoter reporter inhibitors, counter-screen for LRH-1 inverse agonist project, cell-based, luminescence, high throughput (AID 651611; in the data active means inhibition above about 28%). The conditions noted are these: StAR promoter luciferase reporter counterscreen, at 3.6 µM, hits give high values.
Assay [17] deals with Nuclear receptor subfamily 5 group A member 2 (Homo sapiens) (UniProt O00482). In words: NR5A2 activity suppression in reporter cells – cell-based, luminescence, confirmation (AID 651613; in the data active means inhibition above about 42%;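 further: HEK293T cells co-transfected with LRH-1 and StAR promoter luciferase reporter; 0% = vehicle wells and 100% = parental cells lacking receptor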). The settings on record: cell-based LRH-1 luciferase reporter, inverse agonism; at 3.6 µM; hits give high values.
Nuclear receptor subfamily 5 group A member 2 (Homo sapiens), sequence (O00482 whole entry, looked up): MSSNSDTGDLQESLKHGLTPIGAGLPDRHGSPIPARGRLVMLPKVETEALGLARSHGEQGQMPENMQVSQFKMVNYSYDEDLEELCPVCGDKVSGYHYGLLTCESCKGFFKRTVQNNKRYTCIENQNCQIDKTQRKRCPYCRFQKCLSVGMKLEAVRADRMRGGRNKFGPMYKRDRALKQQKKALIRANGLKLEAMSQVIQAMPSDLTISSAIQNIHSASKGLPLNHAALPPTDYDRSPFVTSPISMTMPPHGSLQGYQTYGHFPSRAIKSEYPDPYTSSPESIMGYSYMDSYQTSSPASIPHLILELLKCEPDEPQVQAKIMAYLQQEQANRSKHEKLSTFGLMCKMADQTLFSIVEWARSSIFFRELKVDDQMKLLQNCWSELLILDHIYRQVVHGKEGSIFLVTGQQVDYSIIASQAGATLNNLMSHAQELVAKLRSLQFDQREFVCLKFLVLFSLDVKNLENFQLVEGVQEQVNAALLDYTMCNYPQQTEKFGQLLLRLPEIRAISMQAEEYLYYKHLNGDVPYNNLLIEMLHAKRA
Assay [18] concerns the target Steroidogenic factor 1 (Homo sapiens) (UniProt Q13285). In words: inverse agonism at SF1 nuclear receptor – cell-based, luminescence, high throughput, counter-screen for LRH-1 inverse agonist project (AID 651614; in the data active means inhibition above about 44%;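 further: cells cotransfected with StAR promoter reporter and SF1 expression vector; 0% = vehicle on cells with receptor and 100% = vehicle on cells lacking receptor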). The settings on record: cell-based SF1 luciferase reporter, at 3.6 µM, hits give high values.
Assay [19] is described as follows: compounds suppressing VP16-driven luciferase signal – cell-based, luminescence, high throughput, counter-screen for LRH-1 inverse agonist project (AID 651615; in the data active means inhibition above about 33%). The conditions noted are these: Gal4-VP16 luciferase reporter cells, at 3.6 µM, hits give high values.
In assay [20] the target is Platelet-activating factor acetylhydrolase (Homo sapiens) (UniProt Q13093). In words: inhibition of plasma PAF acetylhydrolase – biochemical, fluorescence polarization, human, confirmation (AID 463230;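 active means mean inhibition of the triplicate above the hit cutoff set for the earlier primary screen, cut at about 25% in these data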;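 further: 0% = enzyme with DMSO and 100% = wells lacking pPAFAH enzyme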). The conditions noted are these: recombinant pPAFAH, FP-Rh probe fluorescence polarization; at 3.39 µM; hits give high values.
Platelet-activating factor acetylhydrolase (Homo sapiens), sequence (Q13093 whole entry, looked up): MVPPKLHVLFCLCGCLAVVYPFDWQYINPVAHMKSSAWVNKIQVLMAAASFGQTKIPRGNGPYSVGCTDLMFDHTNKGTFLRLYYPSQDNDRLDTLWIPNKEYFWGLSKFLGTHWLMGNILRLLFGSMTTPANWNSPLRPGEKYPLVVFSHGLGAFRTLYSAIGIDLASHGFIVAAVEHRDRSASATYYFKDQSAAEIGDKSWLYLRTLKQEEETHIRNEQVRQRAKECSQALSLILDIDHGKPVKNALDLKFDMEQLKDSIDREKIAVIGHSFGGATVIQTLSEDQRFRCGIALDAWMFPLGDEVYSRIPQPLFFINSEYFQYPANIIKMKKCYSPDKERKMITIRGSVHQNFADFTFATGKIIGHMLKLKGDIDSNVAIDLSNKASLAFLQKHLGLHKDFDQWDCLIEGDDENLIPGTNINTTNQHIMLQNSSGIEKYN
Assay [21] is described as follows: reduced OD of T4-infected AddAB+ E. coli – absorbance, E. coli V3065, T4 phage, triplicate, AddAB inhibitor project, confirmation (AID 488942;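 active means mean inhibition above a set limit taken from the earlier primary screen, cut at about 13% in these data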;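 further: higher means less bacterial growth since AddAB block lets phage replicate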). The settings on record: E. coli V3065 expressing H. pylori AddAB, at 11.9 µM, hits give high values, T4 phage with gene 2 nonsense mutations.
The nature of assay [22]: reduced OD of phage-infected RecBCD+ V66 E. coli – absorbance, mutant T4 phage, counter-screen for AddAB inhibitor project (AID 488955;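 active means mean inhibition above the mean of solvent-only control wells plus 3 SD, cut at about 4% in these data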;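 further: optical density read after an 18 h incubation at 37 °C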). The settings on record: OD growth, at 11.9 µM, hits give high values.
Assay [23] in a line: bacterial growth inhibitors – absorbance, counter-screen for AddAB inhibitor project, confirmation (AID 488956; in the data active means inhibition above about 25%). The settings on record: bacterial viability, absorbance (AddAB counterscreen); at 11.9 µM; hits give high values.
Assay [24] deals with Nuclear receptor coactivator 1 (Homo sapiens) (UniProt Q15788). In words: NCOA1 GAL4-fusion reporter inhibition – cell-based, luminescence, quadruplicate, confirmation (AID 588820;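 active means mean inhibition above 46.68%, the untreated control wells mean plus 3 SD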;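 further: 0% = DMSO wells and 100% = gossypol 36 µM treated wells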). The conditions noted are these: HEK293 GAL4-SRC1 luciferase reporter, at 3.6 µM, hits give high values.
Assay [25] in a line: repression of VP16-driven luciferase reporter – cell-based, luminescence, high throughput, counter-screen for SRC1 inhibitor project (AID 588824; in the data active means inhibition above about 25%). The settings on record: cell-based VP16 transactivation luciferase luminescence; at 3.6 µM; hits give high values.
Assay [26] in a line: VP16-driven transactivation reporter suppression – cell-based, luminescence, HEK293, counter-screen for COUP-TFII antagonist project (AID 687007; in the data active means inhibition above about 13%). The settings on record: HEK293 Gal4-VP16 luciferase reporter, at 8.5 µM, hits give high values.
Assay [27] has as its target COUP transcription factor 2 (Homo sapiens) (UniProt P24468). In words: retest of COUP-TFII reporter suppressors – cell-based, luciferase reporter, HEK293, triplicate, confirmation (AID 687008;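 active means mean inhibition over three repeats above a set limit taken from the earlier primary screen, cut at about 38% in these data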;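 further: 100% = cells given the luciferase reporter alone without the COUP-TF2 vector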). The conditions noted are these: HEK293 NGFI-A luciferase reporter, luminescence; at 8.5 µM; hits give high values.

Values without a mark were called inactive. Some of the results follow. The source made the active and inactive calls.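 How the source made its calls, unless noted: active means inhibition above the mean of solvent-only control wells plus 3 SD, cutoff set per campaign (cut at about 13% in these data); inactive means the rest.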

Steroidogenic factor 1 (Homo sapiens), sequence (Q13285 whole entry, looked up, the tested form may be a part): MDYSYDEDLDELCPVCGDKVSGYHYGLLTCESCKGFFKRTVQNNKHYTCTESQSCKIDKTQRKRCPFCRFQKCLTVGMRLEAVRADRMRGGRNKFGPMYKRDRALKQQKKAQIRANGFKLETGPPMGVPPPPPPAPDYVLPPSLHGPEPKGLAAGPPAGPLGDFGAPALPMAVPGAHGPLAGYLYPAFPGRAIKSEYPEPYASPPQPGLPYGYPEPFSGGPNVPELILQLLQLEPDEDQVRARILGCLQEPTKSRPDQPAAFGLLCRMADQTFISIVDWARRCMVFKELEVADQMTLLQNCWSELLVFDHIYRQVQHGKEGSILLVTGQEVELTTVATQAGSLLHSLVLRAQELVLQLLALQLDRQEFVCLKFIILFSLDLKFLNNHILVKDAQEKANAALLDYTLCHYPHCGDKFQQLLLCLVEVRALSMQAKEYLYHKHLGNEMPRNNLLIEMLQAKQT
COUP transcription factor 2 (Homo sapiens), sequence (P24468 whole entry, looked up): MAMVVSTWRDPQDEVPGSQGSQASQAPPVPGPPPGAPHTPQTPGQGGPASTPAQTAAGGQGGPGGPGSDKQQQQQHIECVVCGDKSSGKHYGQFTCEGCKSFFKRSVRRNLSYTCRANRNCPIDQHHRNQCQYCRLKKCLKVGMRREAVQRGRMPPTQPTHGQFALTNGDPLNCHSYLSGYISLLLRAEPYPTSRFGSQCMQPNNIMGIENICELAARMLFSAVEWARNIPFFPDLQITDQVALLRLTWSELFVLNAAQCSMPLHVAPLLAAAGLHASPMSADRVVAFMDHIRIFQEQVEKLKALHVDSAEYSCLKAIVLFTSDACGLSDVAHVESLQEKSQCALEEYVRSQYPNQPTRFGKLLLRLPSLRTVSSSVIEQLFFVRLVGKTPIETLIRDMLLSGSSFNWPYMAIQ

Broadly, the inhibition is the relative decrease from the control value, in per cent. For the compound `OCCn1c(-c2ccccc2)csc1=Nc1ccccc1`, the inhibition in assay [1] is 14%; in assay [2], -12%; in assay [3], -20.1%.

In the case of `Cc1cc(Cl)ccc1OCc1nc(-c2ccncc2)no1`, the figures for the activation (% of control) in assay [4], in assay [5] and in assay [6] were 165% (active), 138% (active) and 106%, respectively. For the same compound, the activation is 15.6% (active) in assay [7] and 0.57% in [8].

As for `Cc1ccc(Nc2ccccc2N)cc1`, the inhibition in [1] was 24.3%; in assay [2] it was 22.9% (active); in assay [3], 6.8%; in assay [9], 53.1% (active).

As to `COc1cc(N=Cc2c(O)[nH]c3ccccc23)cc(OC)c1OC`, the inhibition was 49.1% (active) in [1]; 27% (active) in assay [2]; -12% in assay [3]; 76.8% (active) in [10]; 19.1% in assay [11]; 28.2% in assay [12]. Besides, the inhibition in [13] is 1.5%; in [14] it was 73.8% (active); in assay [15], 58.7%; in [16], 61.7% (active); in assay [17], 54.4% (active); in [18], 69.2% (active). Moreover, in assay [19], the inhibition was 25.2%.

As for `COc1ccc(C2=Nc3cc(C)ccc3OC2)cc1`, the inhibition in [1] is 19.3%; in assay [2], -18.5%; in assay [3], -114%.

For `Cc1ccc(-c2cc(C(=O)N/N=C/C=C/c3ccco3)c3ccccc3n2)cc1C`, the inhibition in [1] is -39.2%; in [2], 12.6%; in [3], -40.9%.

As to `COc1cccc(/C=C/c2ccc3ccccc3n2)c1OC(C)=O`, the inhibition is 25.2% in [1], 32.1% (active) in assay [2] and -9.23% in assay [3].

For `O=C(Nc1nc2ccccc2s1)c1ccc2c(c1)OCO2`, the inhibition in assay [1] is 41.7%; in assay [2] it was 10.6%; in assay [3], -93.8%.

For the compound `Cc1cc(NC(=O)c2cc(-c3cccs3)on2)nn1Cc1ccc(Cl)cc1`, the results for the inhibition in [1], in assay [2] and in [3] were 46.6% (active), 8.43% and 0.57%, respectively.

With `Cn1c(SCC(=O)N2CCCc3ccccc32)nc2ccccc2c1=O`, the figures for the inhibition in assay [1], in [2] and in assay [3] were 49.3% (active), 13.7% (active) and 22.5% (active), respectively.

Regarding `CCN1/C(=C\c2ccc3ccccc3[n+]2CC)Sc2cc(C)ccc21`, the inhibition was 86.2% (active) in assay [1]; 33.4% (active) in assay [2]; 19% (active) in [3]; 2.61% in assay [20]; 34.1% (active) in assay [21]; 5.58% (active) in [22]. The inhibition in [23] is 16.1%; in assay [12] it was 35.8%; in assay [13], 70.5% (active); in assay [24], 32.7%; in assay [25], 67.9% (active); in assay [14], 98.3% (active). Also, the inhibition in assay [15] was 87.5% (active); in assay [16], 59.5% (active); in assay [17], 107% (active); in assay [18], 86.4% (active); in assay [19], 83.4% (active); in assay [26], 10.8%. Moreover, the inhibition in assay [27] is 66.5% (active).

These data come from PubChem BioAssay.
